Screens: PubChem BioAssay, Buhrlage Lab, Dana-Farber Cancer Institute and Novartis Institutes for BioMedical Research (Cambridge, Mass)
USP30 inh = blocks human USP30 ubiquitin-rhodamine cleavage. purified USP30, Ub-rhodamine cleavage fluorescence. inhibition, % at 25 µM. hit rate 5.3% among 47,000
USP28 block = blocks human USP28 ubiquitin-rhodamine cleavage; purified USP28, Ub-rhodamine cleavage fluorescence, 30 min; inhibition, % at 25 µM; hit rate 3% among 47,000; AID 1645857
USP17 block = inhibitors of human USP17 deubiquitinase; AID 1645855; purified USP17, Ub-rhodamine cleavage fluorescence, 3 h; inhibition, % at 50 µM; A8MUK1; hit rate 6.5% among 47,000
Target sequence (A8MUK1 whole entry, looked up): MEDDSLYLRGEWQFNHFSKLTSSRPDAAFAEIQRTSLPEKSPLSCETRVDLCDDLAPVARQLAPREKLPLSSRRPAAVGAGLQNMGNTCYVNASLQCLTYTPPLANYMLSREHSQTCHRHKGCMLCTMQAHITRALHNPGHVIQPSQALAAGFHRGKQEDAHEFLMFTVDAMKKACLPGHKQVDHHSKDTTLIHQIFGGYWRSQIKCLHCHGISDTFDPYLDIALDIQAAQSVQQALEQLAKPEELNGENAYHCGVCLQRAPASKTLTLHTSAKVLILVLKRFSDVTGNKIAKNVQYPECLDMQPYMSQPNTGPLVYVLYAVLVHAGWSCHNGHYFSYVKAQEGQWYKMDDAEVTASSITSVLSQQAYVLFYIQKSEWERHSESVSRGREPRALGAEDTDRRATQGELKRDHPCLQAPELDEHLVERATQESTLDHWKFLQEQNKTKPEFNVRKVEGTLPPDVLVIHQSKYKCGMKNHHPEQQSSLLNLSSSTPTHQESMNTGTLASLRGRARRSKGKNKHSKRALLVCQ
OTUD3 inh = human OTUD3 deubiquitinase inhibition; Q5T2D3; purified OTUD3, Ub-rhodamine fluorescence, 2 h; inhibition, % at 25 µM; hit rate 0.7% among 47,000
* hit, by the source's call. Rows were chosen to be rich in hits. Some 11% of all compounds tested hit in one or more screens of this group. Rule as the data show it: active = inhibition above about 30%; inactive = the rest.

For CC1=C(c2ccc(Cl)cc2)S(=O)(=O)NC1=NCC(=O)Nc1ccc(F)cc1 the results were USP30 inh 44*, USP28 block 7, USP17 block 64* and OTUD3 inh 14.
`O=C(Nc1cccc(Cl)c1Cl)N1CCCN(Cc2ccc(F)cc2)CC1` gave USP30 inh 15, USP28 block 3, USP17 block 0 and OTUD3 inh 11.
COc1cccc(C(=O)NCC(c2ccsc2)N2CCN(C)CC2)c1 (stereo not drawn) was read as USP30 inh -4, USP28 block -7, USP17 block 1 and OTUD3 inh -5.
`COc1cc2[nH]c(=O)n(Cc3ccc(C(=O)N4CCN(C5CCCCC5)CC4)cc3)c(=O)c2cc1OC` gave USP30 inh 33*, USP28 block -2, USP17 block 18 and OTUD3 inh -2.
O=C(Nc1ccc(-c2ccno2)cc1)C1CCN(S(=O)(=O)c2cccnc2)CC1 was read as USP30 inh -31, USP28 block -10, USP17 block -16 and OTUD3 inh -5.
O=C(Nc1nc2ccc(F)cc2s1)c1cccc2c(Br)cccc12 was read as USP30 inh 23, USP28 block -1, USP17 block 33* and OTUD3 inh 4.
For CCC(C)n1c(-c2ccccc2F)nc2nc3ccccc3nc21 (stereo not drawn) the results were USP30 inh 35*, USP28 block 37*, USP17 block 10 and OTUD3 inh 20.
`N#Cc1cc([N+](=O)[O-])ccc1NCC1COc2ccccc2O1` (stereo not drawn) gave USP30 inh -41, USP28 block 47*, USP17 block -8 and OTUD3 inh -6.
O=C(Nc1ccc(-n2cccc2)cc1)c1ccc(F)cc1 was read as USP30 inh 28, USP28 block 4, USP17 block 12 and OTUD3 inh 8.
Screening Cc1cc(=O)n(CC(=O)Nc2ccc(F)c(F)c2)c(N2CCCCC2)n1 returned USP30 inh 6, USP28 block 8, USP17 block 3 and OTUD3 inh 9.
`CC(=O)N1CCOc2cc(S(=O)(=O)N3CCC(C(=O)N4CCc5ccccc54)CC3)ccc21` gave USP30 inh 5, USP28 block 14, USP17 block 11 and OTUD3 inh 8.
For Cc1ccc(-c2nsc(NC(=O)COc3ccccc3C)n2)cc1 the results were USP30 inh -188, USP28 block -13, USP17 block -19 and OTUD3 inh -32.
Screening Cc1ccc(Nc2ncc(C(=O)NCC3COc4ccccc4O3)c3ccccc23)cc1Cl (stereo not drawn) returned USP30 inh 4, USP28 block 8, USP17 block 0 and OTUD3 inh 0.
`COCCN1C(=O)c2ccc(-c3ccco3)n2CC1(C)C(=O)NC1CCCCCC1` (stereo not drawn) gave USP30 inh -171, USP28 block -27, USP17 block -19 and OTUD3 inh -26.
Screening NC(=O)C1CCN(C(=O)Cn2c(=O)[nH]c3ccccc3c2=O)CC1 returned USP30 inh 13, USP28 block 7, USP17 block 6 and OTUD3 inh 5.
COc1ccccc1NC(=O)N1CCn2cccc2C1c1ccc(F)cc1 (stereo not drawn) was read as USP30 inh -334, USP28 block -92, USP17 block -99 and OTUD3 inh -57.
For COc1ccc(-c2csc3ncn(CCc4ccccc4)c(=O)c23)cc1 the results were USP30 inh -57, USP28 block -24, USP17 block -47 and OTUD3 inh -19.
Cc1ccc(C)c(CNS(=O)(=O)c2cc3n(c2)CCCNC3=O)c1 was read as USP30 inh -78, USP28 block 0, USP17 block -27 and OTUD3 inh 0.
`CCc1ccc(C2CN3C(=O)CN(C4CC4)C(=O)[C@]3(C)c3[nH]c4ccccc4c32)cc1` (stereo partly drawn) gave USP30 inh 7, USP28 block 9, USP17 block -2 and OTUD3 inh 0.
COC(=O)CC1CC2=C(C(=O)c3c(O)cccc3C2=O)C(C)O1 (stereo not drawn) was read as USP30 inh -99, USP28 block 40*, USP17 block 42* and OTUD3 inh 24.
O=C(Nc1ccc2c(c1)OCO2)c1cnn(-c2ccc(F)cc2F)c1C1CCNCC1 was read as USP30 inh -100, USP28 block 12, USP17 block 13 and OTUD3 inh -5.
`CC(C)CCCCCCCCCCCC(=O)O` gave USP30 inh 47*, USP28 block 14, USP17 block 43* and OTUD3 inh 6.
Screening O=c1ccc(-c2nc(-c3cnccn3)no2)cn1Cc1ccccc1F returned USP30 inh 33*, USP28 block 8, USP17 block 4 and OTUD3 inh 15.
`COc1cccc(-c2cc(=O)[nH]c(Nc3nc(C)c4ccccc4n3)n2)c1` gave USP30 inh 58*, USP28 block 12, USP17 block 20 and OTUD3 inh 10.
CCOC(=O)C1(Cc2cc(-c3ccccc3C)no2)CCCN(Cc2cncn2C)C1 (stereo not drawn) was read as USP30 inh -11, USP28 block -17, USP17 block -5 and OTUD3 inh -9.
Screening Cc1cc(Cl)c2c(c1)[C@]1(C(=O)N2)N2CCC[C@H]2[C@@H](C(=O)c2cc3ccccc3o2)[C@]12C(=O)Nc1ccccc12 returned USP30 inh -48, USP28 block -19, USP17 block 63* and OTUD3 inh -18.
Cc1ccc2[nH]c(C3CCCN(C(=O)C4CCOCC4)C3)c(-c3ccncc3)c2c1 (stereo not drawn) was read as USP30 inh -8, USP28 block -36, USP17 block -37 and OTUD3 inh -24.
For CCOc1ccc(N2Cc3ccc(OC)c(OC)c3C2=O)cc1 the results were USP30 inh 22, USP28 block 2, USP17 block 38* and OTUD3 inh 6.
Cc1ccc(CN2C(=O)c3cc4ccccc4n3CC2(C)C(=O)NCc2ccccc2)o1 (stereo not drawn) was read as USP30 inh 30, USP28 block 8, USP17 block 64* and OTUD3 inh -13.
Cc1c(Cl)ccc2c(=O)c3c([nH]c12)CCN(CC(=O)NCc1ccc2c(c1)OCO2)C3 was read as USP30 inh -51, USP28 block 32*, USP17 block 49* and OTUD3 inh 29.
For O=C(O)CC1(CC(=O)NCc2ccc(F)cc2)CCCCC1 the results were USP30 inh 21, USP28 block 9, USP17 block 11 and OTUD3 inh 15.
For Cc1ccc(-c2nc(C)sc2CC(=O)Nc2ccccc2N2CCOCC2)cc1 the results were USP30 inh 10, USP28 block 6, USP17 block 0 and OTUD3 inh -4.
For CCOc1ccccc1-c1cc(NC(=O)c2cc3ccc4cccnc4c3[nH]2)on1 the results were USP30 inh 88*, USP28 block 12, USP17 block 68* and OTUD3 inh 30.
N#Cc1ccc(N2CCN(S(=O)(=O)c3ccc(Cl)cc3)CC2)cc1 was read as USP30 inh 31*, USP28 block 16, USP17 block 6 and OTUD3 inh 22.
